# Reference: PubChem BioAssay (EPA / NIEHS)
# Records with an inconclusive call do not appear. Active and inactive are the calls of the source. Rule for the calls, unless noted: active = hit-call score of the fitted dose curve at least 0.9, where 1 is the maximum; inconclusive = response in the unintended direction; inactive = score below 0.9.
# Experiments:
# [1] = ATG_TCF_b_cat_CIS: Attagene CIS-FACTORIAL HepG2 Assay for human T-Cell-Factor with beta-catenin (TCF/b-cat) (AID 2282965; active = hit-call score of the fitted dose curve at least 0.9, where 1 is the maximum; inactive = score below 0.9); conditions: HepG2 TCF/beta-catenin cis-reporter transcription, actives raise or lower the signal
# In short: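 Endogenous transcription factor activity is captured through cis-promoter reporter constructs transiently introduced into human HepG2 liver cells. Induced reporter mRNA is measured after 24 h and fitted bidirectionally relative to DMSO.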
# [2] = ATG_TAL_CIS: Attagene CIS-FACTORIAL HepG2 Assay for human TAL Basal Promoter (AID 2282966; active = hit-call score of the fitted dose curve at least 0.9, where 1 is the maximum; inactive = score below 0.9;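 note: background control endpoint measuring basal TAL promoter reporter mRNA not a specific factor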); conditions: HepG2 Attagene cis-factorial TAL promoter reporter; actives raise or lower the signal
# In short: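 Readout: reporter mRNA, fluorescence by CE. System: HepG2, transient multi-reporter transfection, endogenous TF activity. Exposure: 24 h. Analysis: bidirectional, DMSO-normalized; background control.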
# [3] = ATG_TGFb_CIS: Attagene CIS-FACTORIAL HepG2 Assay for human Transforming Growth Factor (TGF) (AID 2282967; active = hit-call score of the fitted dose curve at least 0.9, where 1 is the maximum; inactive = score below 0.9); conditions: HepG2 Attagene CIS TGFb reporter, mRNA transcription; actives raise or lower the signal
# In short: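 Liver HepG2 line, cis-factorial reporter panel, 24 h dosing. Quantitation: RT-PCR products labeled with 6-FAM, cut with HpaI, resolved by capillary electrophoresis; DMSO-referenced bidirectional analysis.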
# [4] = ATG_VDRE_CIS: Attagene CIS-FACTORIAL HepG2 Assay for human Vitamin D Receptor Element (VDRE) (AID 2282968; active = hit-call score of the fitted dose curve at least 0.9, where 1 is the maximum; inactive = score below 0.9); conditions: HepG2 VDRE cis-reporter transcription, actives raise or lower the signal
# In short: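 In transiently transfected HepG2 liver cells, gain or loss of reporter mRNA after 24 h exposure is scored relative to DMSO, using fluorescence detection by capillary electrophoresis of RT-PCR products.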
# [5] = target: Estrogen receptor (Homo sapiens) (UniProt P03372); test: ATG_ERa_TRANS: Attagene TRANS-FACTORIAL HepG2 Assay for human Estrogen Receptor alpha (ERa) (AID 2282970); conditions: HepG2 Attagene TRANS ERa GAL4 reporter, mRNA
# Sequence of Estrogen receptor (Homo sapiens) (P03372 whole entry, looked up, the tested form may be a part): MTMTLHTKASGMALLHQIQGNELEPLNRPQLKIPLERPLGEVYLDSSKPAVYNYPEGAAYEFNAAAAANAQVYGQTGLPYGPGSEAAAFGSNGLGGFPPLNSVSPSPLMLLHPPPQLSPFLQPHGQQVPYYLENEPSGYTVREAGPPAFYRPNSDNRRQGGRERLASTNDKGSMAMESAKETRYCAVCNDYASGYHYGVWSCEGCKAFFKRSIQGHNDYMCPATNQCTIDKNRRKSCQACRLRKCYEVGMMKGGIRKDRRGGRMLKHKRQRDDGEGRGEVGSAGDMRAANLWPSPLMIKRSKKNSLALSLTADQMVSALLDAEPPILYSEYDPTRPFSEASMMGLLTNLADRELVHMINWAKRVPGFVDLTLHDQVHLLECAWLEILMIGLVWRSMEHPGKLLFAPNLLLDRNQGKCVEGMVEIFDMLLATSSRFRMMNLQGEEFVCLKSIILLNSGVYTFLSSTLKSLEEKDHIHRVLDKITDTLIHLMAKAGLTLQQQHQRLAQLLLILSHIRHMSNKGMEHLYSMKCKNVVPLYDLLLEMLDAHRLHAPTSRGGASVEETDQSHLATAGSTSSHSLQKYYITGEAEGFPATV
# In short: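 Transactivation via ERa-Gal4 chimera in HepG2; 24 hour incubation; reporter mRNA detected by fluorescence RT-PCR and capillary electrophoresis.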
# [6] = target: X-box-binding protein 1 (Homo sapiens) (UniProt P17861); test: ATG_Xbp1_CIS: Attagene CIS-FACTORIAL HepG2 Assay for human X-box Binding Protein 1 (XBP1) (AID 2282972; active = hit-call score of the fitted dose curve at least 0.9, where 1 is the maximum; inactive = score below 0.9); conditions: HepG2 XBP1 cis-element reporter, Attagene multiplex; actives raise or lower the signal
# Sequence of X-box-binding protein 1 (Homo sapiens) (P17861 whole entry, looked up, the tested form may be a part): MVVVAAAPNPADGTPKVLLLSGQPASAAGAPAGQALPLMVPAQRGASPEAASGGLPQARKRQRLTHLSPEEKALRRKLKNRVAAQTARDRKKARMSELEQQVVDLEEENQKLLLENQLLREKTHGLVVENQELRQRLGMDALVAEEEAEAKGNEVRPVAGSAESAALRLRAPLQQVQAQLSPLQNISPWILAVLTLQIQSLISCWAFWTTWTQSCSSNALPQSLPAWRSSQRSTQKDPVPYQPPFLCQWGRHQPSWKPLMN
# In short: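 Fluorescence-labelled cDNA fragments from reporter transcripts, separated by capillary electrophoresis, give the signal. Source: HepG2 cells transfected with promoter-driven reporter units, harvested 24 h post-dose. DMSO served as reference for bidirectional curve fitting.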
# [7] = ATG_M_19_TRANS: Attagene TRANS-FACTORIAL HepG2 Assay for M19 Transcription Factor (Internal Marker) (AID 2282974); conditions: HepG2 Attagene TRANS-FACTORIAL M19 internal marker reporter
# In short: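 Background-control readout: after 24 h chemical exposure of transfected HepG2 carrying GAL4-driven reporter units, RNA was reverse-transcribed, amplified, fluorescently labeled and sized by capillary electrophoresis; gain-of-signal fit against DMSO.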
# [8] = ATG_GAL4_TRANS: Attagene TRANS-FACTORIAL HepG2 Assay for GAL4 (Internal Marker) (AID 2282976); conditions: HepG2 Attagene TRANS GAL4 internal marker reporter
# In short: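 Fluorescence from capillary electrophoresis of labelled RT-PCR products quantifies reporter mRNA induction after 24 h dosing of HepG2 cells carrying transfected GAL4-UAS reporter transcription units. Vehicle DMSO serves as baseline.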
# [9] = target: Glucocorticoid receptor (Homo sapiens) (UniProt P04150); test: ATG_GR_TRANS: Attagene TRANS-FACTORIAL HepG2 Assay for human Glucocorticoid Receptor (GR) (AID 2282978); conditions: HepG2 Attagene TRANS GR reporter, mRNA transcription;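 note: activators score as hits since higher reporter transcript over DMSO is fitted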
# Sequence of Glucocorticoid receptor (Homo sapiens) (P04150 whole entry, looked up, the tested form may be a part): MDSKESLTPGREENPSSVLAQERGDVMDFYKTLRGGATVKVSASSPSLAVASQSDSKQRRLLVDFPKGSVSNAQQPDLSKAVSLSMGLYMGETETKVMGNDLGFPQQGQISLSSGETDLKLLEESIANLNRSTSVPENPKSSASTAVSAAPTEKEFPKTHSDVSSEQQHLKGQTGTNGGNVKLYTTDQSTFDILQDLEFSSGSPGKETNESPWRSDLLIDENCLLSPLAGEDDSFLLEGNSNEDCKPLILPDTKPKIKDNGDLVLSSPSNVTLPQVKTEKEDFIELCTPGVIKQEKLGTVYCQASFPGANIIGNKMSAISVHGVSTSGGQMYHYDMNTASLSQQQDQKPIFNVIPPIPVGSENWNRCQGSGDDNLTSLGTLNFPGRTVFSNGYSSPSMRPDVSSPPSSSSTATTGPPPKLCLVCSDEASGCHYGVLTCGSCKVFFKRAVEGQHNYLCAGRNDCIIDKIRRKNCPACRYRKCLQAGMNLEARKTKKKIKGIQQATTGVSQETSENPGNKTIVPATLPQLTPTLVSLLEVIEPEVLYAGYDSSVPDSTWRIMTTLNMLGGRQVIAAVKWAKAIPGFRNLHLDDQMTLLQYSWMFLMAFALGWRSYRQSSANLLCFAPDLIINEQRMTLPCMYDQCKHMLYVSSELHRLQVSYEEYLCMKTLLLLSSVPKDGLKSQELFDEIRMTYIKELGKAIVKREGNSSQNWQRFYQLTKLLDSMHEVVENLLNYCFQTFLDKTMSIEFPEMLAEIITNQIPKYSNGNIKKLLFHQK
# In short: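 Readout is reporter transcript from a chimeric GR-Gal4 acting on GAL4-UAS in transfected human HepG2 liver cells after 24 h exposure, quantified by RT-PCR and capillary electrophoresis. Activation fitted upward against DMSO.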
# [10] = target: Bile acid receptor (Homo sapiens) (UniProt Q96RI1); test: ATG_FXR_TRANS: Attagene TRANS-FACTORIAL HepG2 Assay for Farnesoid X Receptor (FXR) (AID 2282979); conditions: HepG2 Attagene TRANS FXR-GAL4 reporter transcription;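 note: hits raise reporter mRNA above DMSO so AC50 marks FXR activation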
# Sequence of Bile acid receptor (Homo sapiens) (Q96RI1 whole entry, looked up, the tested form may be a part): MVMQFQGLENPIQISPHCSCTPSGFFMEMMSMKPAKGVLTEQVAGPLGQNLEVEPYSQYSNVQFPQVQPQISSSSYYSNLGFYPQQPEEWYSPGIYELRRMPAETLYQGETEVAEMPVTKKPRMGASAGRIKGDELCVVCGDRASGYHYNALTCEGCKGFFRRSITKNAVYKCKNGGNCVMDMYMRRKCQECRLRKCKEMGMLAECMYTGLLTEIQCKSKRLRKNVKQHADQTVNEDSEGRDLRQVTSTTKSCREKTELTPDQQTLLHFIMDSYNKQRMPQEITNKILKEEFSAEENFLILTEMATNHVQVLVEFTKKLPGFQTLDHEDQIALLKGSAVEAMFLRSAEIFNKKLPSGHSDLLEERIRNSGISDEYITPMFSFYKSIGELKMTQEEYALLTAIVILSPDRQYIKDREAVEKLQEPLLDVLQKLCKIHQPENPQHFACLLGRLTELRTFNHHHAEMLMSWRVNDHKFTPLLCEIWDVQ
# In short: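 Chimeric FXR-GAL4 activity in transiently transfected human HepG2 liver cells is scored as induction of reporter mRNA after 24 h of dosing. Detection uses RT-PCR with fluorescent labelling and capillary electrophoresis, with DMSO serving as baseline.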
# [11] = target: Hepatocyte nuclear factor 4-alpha (Homo sapiens) (UniProt P41235); test: ATG_HNF4a_TRANS: Attagene TRANS-FACTORIAL HepG2 Assay for human Hepatocyte Nuclear Factor 4 alpha (HNF4a) (AID 2282982); conditions: HepG2 HNF4a transactivation reporter, mRNA readout
# Sequence of Hepatocyte nuclear factor 4-alpha (Homo sapiens) (P41235 whole entry, looked up): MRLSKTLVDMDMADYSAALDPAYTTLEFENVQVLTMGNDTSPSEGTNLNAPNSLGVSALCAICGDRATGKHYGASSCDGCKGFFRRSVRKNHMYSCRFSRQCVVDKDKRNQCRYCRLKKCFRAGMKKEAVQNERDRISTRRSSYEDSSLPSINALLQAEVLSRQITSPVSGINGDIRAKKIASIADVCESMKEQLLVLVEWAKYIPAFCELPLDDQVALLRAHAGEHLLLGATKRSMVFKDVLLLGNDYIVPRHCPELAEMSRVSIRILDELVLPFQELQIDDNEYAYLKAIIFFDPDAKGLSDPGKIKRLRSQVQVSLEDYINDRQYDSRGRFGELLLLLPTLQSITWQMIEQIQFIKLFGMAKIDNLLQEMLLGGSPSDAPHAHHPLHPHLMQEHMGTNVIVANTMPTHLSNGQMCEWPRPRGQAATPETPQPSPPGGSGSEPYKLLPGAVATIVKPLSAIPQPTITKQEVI
# In short: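 Transfected HepG2 reporter cells are dosed for 24 h; reporter RNA is reverse-transcribed, amplified, fluorescently labelled and HpaI-digested before CE sizing. Positive-direction fit against DMSO.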
# [12] = ATG_M_06_TRANS: Attagene TRANS-FACTORIAL HepG2 Assay for M06 Transcription Factor (Internal Marker) (AID 2282983); conditions: HepG2 Attagene TRANS M06 internal marker reporter;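 note: reporter transcript level by RT-PCR then capillary electrophoresis fluorescence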
# In short: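 Measured by capillary electrophoresis of fluorescently labelled RT-PCR products, this endpoint reflects reporter mRNA in HepG2 cells harbouring exogenous NR-GAL4 reporter constructs after 24 h exposure, with DMSO as baseline.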
# [13] = target: Nuclear receptor subfamily 4 group A member 2 (Homo sapiens) (UniProt P43354); test: ATG_NURR1_TRANS: Attagene TRANS-FACTORIAL HepG2 Assay for human Nuclear Receptor Related Protein 1 (NURR1) (AID 2282985); conditions: HepG2 Attagene TRANS reporter, mRNA readout
# Sequence of Nuclear receptor subfamily 4 group A member 2 (Homo sapiens) (P43354 whole entry, looked up): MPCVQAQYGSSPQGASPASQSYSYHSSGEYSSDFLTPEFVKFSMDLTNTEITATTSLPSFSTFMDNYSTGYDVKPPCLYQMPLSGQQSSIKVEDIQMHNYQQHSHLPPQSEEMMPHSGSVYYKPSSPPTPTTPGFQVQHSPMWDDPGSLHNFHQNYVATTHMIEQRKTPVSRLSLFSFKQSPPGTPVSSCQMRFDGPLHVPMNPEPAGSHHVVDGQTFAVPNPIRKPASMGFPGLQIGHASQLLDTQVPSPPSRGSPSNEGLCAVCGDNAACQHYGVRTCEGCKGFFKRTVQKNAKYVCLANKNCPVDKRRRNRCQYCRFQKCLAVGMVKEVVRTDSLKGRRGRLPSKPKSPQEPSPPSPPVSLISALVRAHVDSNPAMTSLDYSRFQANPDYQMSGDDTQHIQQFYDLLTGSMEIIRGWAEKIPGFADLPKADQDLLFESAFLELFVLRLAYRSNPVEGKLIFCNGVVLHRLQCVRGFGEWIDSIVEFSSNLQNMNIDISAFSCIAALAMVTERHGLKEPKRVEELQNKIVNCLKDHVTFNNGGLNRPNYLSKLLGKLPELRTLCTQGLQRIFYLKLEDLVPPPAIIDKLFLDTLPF
# In short: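 Cells: HepG2, transiently transfected. Exposure: 24 h. Detection: fluorescence of labelled RT-PCR products separated by capillary electrophoresis; upward fit versus DMSO.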
# [14] = target: Steroid hormone receptor ERR1 (Homo sapiens) (UniProt P11474); test: ATG_ERRa_TRANS: Attagene TRANS-FACTORIAL HepG2 Assay for human Estrogen-Related Receptor alpha (ERRa) (AID 2282971); conditions: HepG2 Attagene TRANS reporter, ERRa transactivation
# In short: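 HepG2 cells were transiently transfected with multiple GAL4-UAS reporter units, then dosed with compound for 24 h. Total RNA was reverse-transcribed, reporter cDNA PCR-amplified and fluorescently labelled, and fragments resolved by capillary electrophoresis; induction was compared with DMSO.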
# [15] = target: Oxysterols receptor LXR-alpha (Homo sapiens) (UniProt Q13133); test: ATG_LXRa_TRANS: Attagene TRANS-FACTORIAL HepG2 Assay for human Liver X Receptor alpha (LXRa) (AID 2282980); conditions: HepG2 Attagene TRANS reporter, LXRa transactivation
# Sequence of Oxysterols receptor LXR-alpha (Homo sapiens) (Q13133 whole entry, looked up): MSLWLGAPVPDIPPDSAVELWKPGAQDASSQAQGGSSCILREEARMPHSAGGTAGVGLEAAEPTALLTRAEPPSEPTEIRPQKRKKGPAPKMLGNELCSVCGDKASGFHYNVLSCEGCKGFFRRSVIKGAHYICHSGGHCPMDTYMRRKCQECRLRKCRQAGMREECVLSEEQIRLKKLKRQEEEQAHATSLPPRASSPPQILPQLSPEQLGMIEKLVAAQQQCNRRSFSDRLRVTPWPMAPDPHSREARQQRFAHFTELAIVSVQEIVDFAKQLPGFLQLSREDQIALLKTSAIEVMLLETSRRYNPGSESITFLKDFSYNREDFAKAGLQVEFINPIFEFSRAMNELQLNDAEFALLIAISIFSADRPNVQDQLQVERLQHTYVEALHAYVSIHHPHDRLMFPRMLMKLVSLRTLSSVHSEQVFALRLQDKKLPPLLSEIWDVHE
# In short: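 Transient HepG2 transfectants, 24 h dosing, RT-PCR/CE mRNA reporter quantitation; gain-of-signal vs DMSO.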
# [16] = target: Oxysterols receptor LXR-beta (Homo sapiens) (UniProt P55055); test: ATG_LXRb_TRANS: Attagene TRANS-FACTORIAL HepG2 Assay for human Liver X Receptor beta (LXRb) (AID 2282981); conditions: HepG2 Attagene TRANS GAL4-LXRb reporter, mRNA
# Sequence of Oxysterols receptor LXR-beta (Homo sapiens) (P55055 whole entry, looked up, the tested form may be a part): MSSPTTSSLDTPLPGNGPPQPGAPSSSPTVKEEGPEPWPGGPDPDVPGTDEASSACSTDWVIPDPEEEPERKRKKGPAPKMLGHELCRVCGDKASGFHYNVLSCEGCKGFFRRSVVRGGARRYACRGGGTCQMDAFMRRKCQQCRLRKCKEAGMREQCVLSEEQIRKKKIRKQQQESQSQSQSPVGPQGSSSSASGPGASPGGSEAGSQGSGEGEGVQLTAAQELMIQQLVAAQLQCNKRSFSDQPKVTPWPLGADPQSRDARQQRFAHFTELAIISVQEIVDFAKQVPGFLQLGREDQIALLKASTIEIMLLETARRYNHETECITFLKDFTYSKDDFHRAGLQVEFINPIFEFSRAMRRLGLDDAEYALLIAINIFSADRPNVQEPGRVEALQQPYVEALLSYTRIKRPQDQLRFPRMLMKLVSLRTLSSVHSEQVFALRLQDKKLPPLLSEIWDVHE
# In short: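 Cells: HepG2, transiently transfected with GAL4-UAS reporter units plus LXRb-Gal4 fusion. Treatment: 24 h. Detection: reporter mRNA by RT-PCR, 6-FAM labelling, HpaI digestion, capillary electrophoresis.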
# [17] = ATG_M_32_TRANS: Attagene TRANS-FACTORIAL HepG2 Assay for M32 Transcription Factor (Internal Marker) (AID 2282984); conditions: HepG2 Attagene TRANS M32 internal marker reporter;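 note: transcript level of a background control reporter unit measured by RT-PCR and capillary electrophoresis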
# In short: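 Using transiently transfected HepG2 cells exposed to test chemicals for 24 h, reporter transcripts are converted to labelled cDNA fragments and quantified by capillary electrophoresis. DMSO defines the activity baseline.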
# [18] = target: Transcriptional activator Myb (Homo sapiens) (UniProt P10242); test: ATG_Myb_CIS: Attagene CIS-FACTORIAL HepG2 Assay for human Myeloblastosis (Myb) Proto-Oncogene Transcription Factor (AID 2282986; active = hit-call score of the fitted dose curve at least 0.9, where 1 is the maximum; inactive = score below 0.9); conditions: HepG2 Attagene CIS-FACTORIAL Myb reporter transcription; actives raise or lower the signal
# Sequence of Transcriptional activator Myb (Homo sapiens) (P10242 whole entry, looked up): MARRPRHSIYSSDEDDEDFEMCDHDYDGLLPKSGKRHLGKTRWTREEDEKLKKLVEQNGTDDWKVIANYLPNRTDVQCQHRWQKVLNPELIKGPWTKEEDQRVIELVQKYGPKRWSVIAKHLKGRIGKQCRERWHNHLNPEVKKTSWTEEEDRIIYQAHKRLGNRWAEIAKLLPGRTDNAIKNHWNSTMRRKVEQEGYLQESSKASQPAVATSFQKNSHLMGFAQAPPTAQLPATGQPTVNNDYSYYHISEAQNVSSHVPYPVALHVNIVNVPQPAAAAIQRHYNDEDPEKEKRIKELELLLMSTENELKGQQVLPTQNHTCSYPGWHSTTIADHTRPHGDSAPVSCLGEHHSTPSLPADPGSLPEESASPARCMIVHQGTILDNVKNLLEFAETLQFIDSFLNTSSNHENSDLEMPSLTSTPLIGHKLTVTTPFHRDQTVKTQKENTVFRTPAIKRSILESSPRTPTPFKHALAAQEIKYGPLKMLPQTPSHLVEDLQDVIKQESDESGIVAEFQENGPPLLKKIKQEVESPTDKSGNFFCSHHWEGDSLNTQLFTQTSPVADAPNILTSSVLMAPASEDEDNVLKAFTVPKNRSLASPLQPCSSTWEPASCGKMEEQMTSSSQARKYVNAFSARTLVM
# In short: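 Reporter mRNA is quantified by RT-PCR and capillary electrophoresis 24 h after dosing HepG2 cells transfected with cis-regulated reporter units, which track endogenous transcription factor activity. Gain and loss of signal are fitted versus DMSO baseline.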
# [19] = target: Estrogen-related receptor gamma (Homo sapiens) (UniProt P62508); test: ATG_ERRg_TRANS: Attagene TRANS-FACTORIAL HepG2 Assay for human Estrogen-Related Receptor gamma (ERRg) (AID 2282977); conditions: HepG2 Attagene TRANS reporter, ERRg transactivation;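 note: hits increase reporter signal over DMSO so potencies reflect activators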
# In short: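 HepG2 cells transiently transfected with multiplexed GAL4-UAS reporter units and chimeric NR-Gal4 constructs were exposed to test chemicals for 24 h. Reporter mRNA was measured by RT-PCR, 6-FAM primer extension, HpaI digestion and capillary electrophoresis; gain-of-signal versus DMSO.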
smiles,measurement,setting,value
C[N+](C)(C)CCCNS(=O)(=O)C(F)(F)C(F)(F)C(F)(F)C(F)(F)C(F)(F)C(F)(F)C(F)(F)C(F)(F)F,outcome,[1],inactive
same,outcome,[2],inactive
same,AC50,[3],60.6 µM (active)
same,outcome,[4],inactive
same,outcome,[5],inactive
same,outcome,[6],inactive
same,outcome,[7],inactive
same,outcome,[8],inactive
same,outcome,[9],inactive
same,outcome,[10],inactive
same,outcome,[11],inactive
same,outcome,[12],inactive
same,outcome,[13],inactive
CC(C)(C)C1CCC(=O)CC1,outcome,[1],inactive
same,outcome,[2],inactive
same,outcome,[3],inactive
same,outcome,[4],inactive
same,outcome,[5],inactive
same,outcome,[14],inactive
same,outcome,[7],inactive
same,outcome,[8],inactive
same,outcome,[9],inactive
same,outcome,[10],inactive
same,outcome,[15],inactive
same,outcome,[16],inactive
same,outcome,[17],inactive
same,outcome,[18],inactive
CCc1cccc(C)c1N,outcome,[1],inactive
same,outcome,[2],inactive
same,outcome,[3],inactive
same,outcome,[4],inactive
same,outcome,[5],inactive
same,outcome,[14],inactive
same,outcome,[7],inactive
same,outcome,[8],inactive
same,outcome,[19],inactive
same,outcome,[9],inactive
same,outcome,[15],inactive
same,outcome,[11],inactive
same,outcome,[17],inactive
same,outcome,[13],inactive
same,outcome,[18],inactive
CCCCNC(=S)NCCCC,outcome,[1],inactive
same,outcome,[2],inactive
same,outcome,[3],inactive
same,outcome,[4],inactive
same,outcome,[5],inactive
same,outcome,[6],inactive
same,outcome,[8],inactive
same,outcome,[19],inactive
same,outcome,[9],inactive
same,outcome,[10],inactive
same,outcome,[11],inactive
same,outcome,[12],inactive
same,outcome,[18],inactive
O=C(Nc1ccccc1)c1cc(Cl)ccc1O,outcome,[1],inactive
same,outcome,[2],inactive
same,AC50,[3],52.5 µM (active)
same,AC50,[4],6.51 µM (active)
same,outcome,[5],inactive
same,AC50,[6],4.18 µM (active)
same,outcome,[7],inactive
same,outcome,[9],inactive
same,outcome,[10],inactive
same,outcome,[15],inactive
same,outcome,[16],inactive
same,outcome,[11],inactive
same,outcome,[17],inactive
Oc1ccccc1Cc1ccccc1O,AC50,[1],37.9 µM (active)
same,outcome,[2],inactive
same,outcome,[3],inactive
same,AC50,[4],133 µM (active)
same,AC50,[5],18.1 µM (active)
same,AC50,[6],144 µM (active)
same,outcome,[7],inactive
same,outcome,[8],inactive
same,outcome,[9],inactive
same,outcome,[15],inactive
same,outcome,[12],inactive
same,outcome,[17],inactive
same,outcome,[18],inactive
CCCC=C(C=O)CC,outcome,[1],inactive
same,outcome,[2],inactive
same,outcome,[3],inactive
same,outcome,[4],inactive
same,outcome,[5],inactive
same,outcome,[6],inactive
same,outcome,[7],inactive
same,outcome,[16],inactive
same,outcome,[11],inactive
same,outcome,[12],inactive
same,outcome,[13],inactive
same,outcome,[18],inactive
CC1CCC(C(C)(C)S)C(=O)C1 (centres undefined),outcome,[1],inactive
same,outcome,[2],inactive
same,outcome,[3],inactive
same,outcome,[4],inactive
same,outcome,[5],inactive
same,outcome,[6],inactive
same,outcome,[7],inactive
same,outcome,[8],inactive
same,outcome,[10],inactive
same,outcome,[15],inactive
same,outcome,[16],inactive
same,outcome,[11],inactive
same,outcome,[12],inactive
same,outcome,[17],inactive
same,outcome,[13],inactive
same,outcome,[18],inactive
